{
  "source": "PubChem BioAssay AID1782",
  "about": "(National Center for Advancing Translational Sciences (NCATS), 2009)",
  "note": "Records with an inconclusive call do not appear. A number with no mark means an inactive call. Active and inactive are the calls of the source. Calls follow the shape of the dose curve; as a rule, active = well fitted curve in the direction sought with a large enough effect; inconclusive = small, poorly fitted or top-dose-only effect, or another doubt; inactive = no such curve, though single readings can be large or run the other way.",
  "data": [
    {"target": "Pyruvate kinase PKLR (Homo sapiens) (UniProt P30613)", "sequence (P30613 whole entry, looked up)": "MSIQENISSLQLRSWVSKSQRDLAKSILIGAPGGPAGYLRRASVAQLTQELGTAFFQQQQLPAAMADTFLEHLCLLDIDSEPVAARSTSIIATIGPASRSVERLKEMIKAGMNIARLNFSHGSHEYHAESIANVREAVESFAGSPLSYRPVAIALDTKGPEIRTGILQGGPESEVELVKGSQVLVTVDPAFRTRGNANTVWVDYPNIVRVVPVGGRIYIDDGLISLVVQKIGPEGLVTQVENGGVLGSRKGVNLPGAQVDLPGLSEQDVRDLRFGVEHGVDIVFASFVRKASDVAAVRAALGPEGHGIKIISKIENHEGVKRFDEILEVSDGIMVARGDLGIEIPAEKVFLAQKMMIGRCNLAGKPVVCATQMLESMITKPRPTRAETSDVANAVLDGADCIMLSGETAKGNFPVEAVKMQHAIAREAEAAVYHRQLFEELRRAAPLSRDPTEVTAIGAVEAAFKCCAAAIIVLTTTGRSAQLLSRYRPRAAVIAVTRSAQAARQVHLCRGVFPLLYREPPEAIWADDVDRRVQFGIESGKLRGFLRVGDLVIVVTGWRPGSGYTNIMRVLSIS", "experiment": "Confirmation Concentration-Response Assay for Activators of Human Reticulocyte Pyruvate Kinase", "settings": "purified hPK-R, Kinase-Glo ATP luminescence, 1 h; series mostly up to 57.5 µM; activity change, positive = activation: at the top concentration", "from_the_text": "Confirmatory assay NIH Chemical Genomics Center [NCGC] Wael M. Rabeh, Lyudmila Nedyalkova and Hee-Wan Park [Structural Genomics Consortium, 100 College St. Toronto, Ontario, Canada] NCGC Assay Overview: Human pyruvate kinase reticulocyte (hPK-R) enzyme was supplied as a highly purified (>95% pure) preparation from Structural Genomics Consortium in Toronto (Ontario, Canada) and assayed for its ability to generate ATP from ADP using phosphoenolpyruvate (PEP) as a substrate. ATP generation was detected in a coupled reaction by luciferase-mediated luminescence, an ATP-dependent process. Pyruvate kinase substrates, PEP and ADP, were present in the assay at Km and approximately 10-fold below Km respectively. The enzyme was assayed at an intermediate level of activity to screen for both inhibitors and activators.\nNCGC Assay Protocol Summary for R-isoform Three uL of substrate mix (at r.t.) in assay buffer (50 mM Imidazole pH7.2, 50 mM KCl, 7 mM MgCl2, 0.01% Tween 20, 0.05% BSA) was dispensed into white solid bottom 1,536 well microtiter plates so that the final concentrations of substrates in the assay were 0.1 mM ADP and 0.5 mM PEP. 23 nL of compound were delivered by a pin tool and 1 uL of enzyme mix (final concentration of 0.1 nM) in assay buffer (4 degree Celsius) was added. Plates were incubated at room temperature for 1 hour. Two uL of detection mix (Kinase-Glo, Promega; at 4 degree Celsius protected from light) was added and luminescence read by a ViewLux (Perkin Elmer) at 1 second exposure/plate. Data were normalized to the uninhibited (row 31). Additionally, a no enzyme and 5-fold enzyme control was dispensed in row 32, split equally between the two conditions.", "values": [
      {"smiles": "Cn1c2ccsc2c2cnn(Cc3ccccc3F)c(=O)c21", "activity change, positive = activation": "-11%"},
      {"smiles": "Cc1cc2c(s1)c1cnn(Cc3ccccc3)c(=O)c1n2C", "activity change, positive = activation": "0.949%"},
      {"smiles": "Cc1cc2c(s1)c1cnn(Cc3cccc(F)c3)c(=O)c1n2C", "activity change, positive = activation": "-2.76%"},
      {"smiles": "COc1ccc(S(=O)(=O)N2CCN(S(=O)(=O)c3ccc4c(c3)OCCO4)CC2)cc1", "Potency": "1.41 µM (active)"},
      {"smiles": "COc1ccc(Cn2ncc3c4sc(C)cc4n(C)c3c2=O)cc1", "activity change, positive = activation": "2.35%"},
      {"smiles": "O=C(c1ccc2c(c1)OCCO2)N1CCN(S(=O)(=O)c2c(F)cccc2F)CC1", "activity change, positive = activation": "-13.7%"},
      {"smiles": "CC(=O)c1cc2c(s1)c1cnn(Cc3ccccc3F)c(=O)c1n2C", "activity change, positive = activation": "3.32%"},
      {"smiles": "CC(=O)Nc1cc2c(s1)c1cnn(Cc3ccccc3F)c(=O)c1n2C", "activity change, positive = activation": "2.97%"},
      {"smiles": "Cc1cc2c(s1)c1cnn(Cc3cccc(Cn4ncc5c6sc(C)cc6n(C)c5c4=O)c3F)c(=O)c1n2C", "activity change, positive = activation": "-2.51%"},
      {"smiles": "CC1(C)CCc2cc(S(=O)(=O)N3CCN(S(=O)(=O)c4c(F)cccc4F)CC3)ccc2O1", "Potency": "inactive"},
      {"smiles": "COc1ccc(Cn2ncc3c4sc(C)cc4n(C)c3c2=O)cc1F", "activity change, positive = activation": "-3.6%"},
      {"smiles": "Cn1c2cc(S(C)=O)sc2c2cnn(Cc3ccccc3F)c(=O)c21", "note": "(stereo not given)", "activity change, positive = activation": "-8.85%"},
      {"smiles": "O=S(=O)(c1cccc(C(F)(F)F)c1)N1CCN(S(=O)(=O)c2ccc3c(c2)OCCO3)CC1", "activity change, positive = activation": "5.75%"},
      {"smiles": "Cc1cc2c(s1)c1cnn(Cc3ccccc3F)c(=O)c1n2C", "Potency": "inactive"},
      {"smiles": "Cc1cc2c(s1)c1cnn(Cc3ccc(C(C)C)cc3)c(=O)c1n2C", "activity change, positive = activation": "1.33%"},
      {"smiles": "CSc1cc2c(s1)c1cnn(Cc3ccccc3F)c(=O)c1n2C", "activity change, positive = activation": "-10.3%"},
      {"smiles": "O=S(=O)(c1c(F)cccc1F)N1CCN(S(=O)(=O)c2c(F)cccc2F)CC1", "activity change, positive = activation": "-2.36%"},
      {"smiles": "CC(C)c1cc2c(s1)c1cnn(Cc3ccccc3F)c(=O)c1n2C", "activity change, positive = activation": "-6.48%"},
      {"smiles": "O=C(c1c(F)cccc1F)N1CCN(S(=O)(=O)c2ccc3c(c2)OCCO3)CC1", "activity change, positive = activation": "-15.6%"},
      {"smiles": "Cc1ccc(Cn2ncc3c4sc(C)cc4n(C)c3c2=O)c(C)c1", "activity change, positive = activation": "-3.18%"},
      {"smiles": "Cc1cc2c(s1)c1cnn(Cc3ccc(C(F)(F)F)cc3)c(=O)c1n2C", "activity change, positive = activation": "1.32%"},
      {"smiles": "O=S(=O)(c1ccc2c(c1)OCCCO2)N1CCN(S(=O)(=O)c2c(F)cccc2F)CC1", "activity change, positive = activation": "5.67%"},
      {"smiles": "Cc1cc2c(s1)c1cnn(Cc3cccc(F)c3F)c(=O)c1n2C", "activity change, positive = activation": "-17%"},
      {"smiles": "Cn1c2cc(C=O)sc2c2cnn(Cc3ccccc3F)c(=O)c21", "activity change, positive = activation": "-8.47%"},
      {"smiles": "COC(=O)c1cc2c(s1)c1cnn(Cc3ccccc3F)c(=O)c1n2C", "activity change, positive = activation": "-2.06% [at 28.7 µM]"},
      {"smiles": "O=C(CN1C(=O)N/C(=C\\c2cccn2-c2cccc(C(=O)O)c2)C1=O)Nc1ccccc1F", "activity change, positive = activation": "-17.4%"},
      {"smiles": "Cc1cc2c(s1)c1cnn(Cc3cc(C(F)(F)F)cc(Cl)c3F)c(=O)c1n2C", "activity change, positive = activation": "-0.735%"},
      {"smiles": "N#Cc1ccc(S(=O)(=O)N2CCN(S(=O)(=O)c3ccc4c(c3)OCCO4)CC2)cc1", "activity change, positive = activation": "-5.65%"},
      {"smiles": "Cc1cc2c(s1)c1cnn(Cc3ccccc3Cl)c(=O)c1n2C", "activity change, positive = activation": "-2.54%"},
      {"smiles": "Cn1c2cc(CO)sc2c2cnn(Cc3ccccc3F)c(=O)c21", "activity change, positive = activation": "1.01%"},
      {"smiles": "O=S(=O)(NCCNS(=O)(=O)c1c(F)cccc1F)c1ccc2c(c1)OCCO2", "activity change, positive = activation": "10.2%"},
      {"smiles": "Cc1cc2c(s1)c1cnn(Cc3ccc(F)cc3)c(=O)c1n2C", "activity change, positive = activation": "-3%"},
      {"smiles": "Cn1c2cc([N+](=O)[O-])sc2c2cnn(Cc3ccccc3F)c(=O)c21", "activity change, positive = activation": "4.89%"},
      {"smiles": "Cc1cc2c(s1)c1cnn(Cc3ccc(-c4ccccc4)cc3)c(=O)c1n2C", "activity change, positive = activation": "-5.57%"},
      {"smiles": "Cc1cc2c(s1)c1cnn(Cc3ccc(F)c(F)c3F)c(=O)c1n2C", "activity change, positive = activation": "-17.7%"},
      {"smiles": "CCCCCn1ncc2c3sc(C)cc3n(C)c2c1=O", "activity change, positive = activation": "-3.84%"},
      {"smiles": "Cc1cc2c(s1)c1cnn(Cc3ccc(Cl)cc3)c(=O)c1n2C", "activity change, positive = activation": "4.3%"},
      {"smiles": "O=S(=O)(c1ccc2c(c1)OCCO2)N1CCN(S(=O)(=O)c2ccc3c(c2)OCCO3)CC1", "activity change, positive = activation": "9.4%"},
      {"smiles": "Cc1cc2c(s1)c1cnn(Cc3c(F)cccc3F)c(=O)c1n2C", "activity change, positive = activation": "-1.31%"},
      {"smiles": "Cc1cc2c(s1)c1cnn(Cc3ccc(F)cc3F)c(=O)c1n2C", "activity change, positive = activation": "-0.917%"}
    ]}
  ]
}
